# In PMC7862700, “An all-to-all approach to the identification of sequence-specific readers for epigenetic DNA modifications on cytosine”:
# Assays:
# Test in all cases: DAPPL (digital affinity profiling via proximity ligation, sequencing); 10 mM Tris-HCl pH 7.5, 50 mM NaCl, 1 mM DTT, 4% glycerol, room temperature, 30 min; GST-TFs on glutathione beads, 16-mer random dsDNA library, 0.1% formaldehyde crosslink after washing; high values mean tight binding
# Details in all cases: protein: recombinant; tags: N-terminal GST; dsDNA, one strand shown
# ELK1 = molecular target: T1, ELK1 (Homo sapiens, UniProt P19419 1-428)
# T1 sequence: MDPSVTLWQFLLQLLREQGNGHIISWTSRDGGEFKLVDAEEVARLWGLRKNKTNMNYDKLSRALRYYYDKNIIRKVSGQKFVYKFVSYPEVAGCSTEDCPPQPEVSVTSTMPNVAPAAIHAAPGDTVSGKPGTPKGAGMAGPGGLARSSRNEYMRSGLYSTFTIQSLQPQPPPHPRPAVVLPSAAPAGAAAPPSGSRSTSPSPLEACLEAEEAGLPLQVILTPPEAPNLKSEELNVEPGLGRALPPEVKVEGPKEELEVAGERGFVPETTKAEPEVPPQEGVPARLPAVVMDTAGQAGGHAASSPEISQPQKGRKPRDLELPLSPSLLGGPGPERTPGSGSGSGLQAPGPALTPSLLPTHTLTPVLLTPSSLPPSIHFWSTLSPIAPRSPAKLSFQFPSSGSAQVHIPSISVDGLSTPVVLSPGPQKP
# Procedure, shortened: (§1)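 Yeast served to express human transcription factors as GST fusions, which were then captured on glutathione beads and labelled with DNA barcodes. Pooled with a tag-only sample, they were incubated with 200 nmole of a 16-mer random double-stranded DNA library for 30 min at room temperature in Tris/NaCl/DTT/glycerol buffer, washed, crosslinked with 0.1% formaldehyde, ligated by proximity, amplified by PCR and sequenced. Dividing each hexamer's read frequency for a factor by its frequency for the tag-only sample gives the binding signal.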
# GABPA = molecular target: T2, GABPA (Homo sapiens, UniProt Q06546 1-454)
# T2 sequence: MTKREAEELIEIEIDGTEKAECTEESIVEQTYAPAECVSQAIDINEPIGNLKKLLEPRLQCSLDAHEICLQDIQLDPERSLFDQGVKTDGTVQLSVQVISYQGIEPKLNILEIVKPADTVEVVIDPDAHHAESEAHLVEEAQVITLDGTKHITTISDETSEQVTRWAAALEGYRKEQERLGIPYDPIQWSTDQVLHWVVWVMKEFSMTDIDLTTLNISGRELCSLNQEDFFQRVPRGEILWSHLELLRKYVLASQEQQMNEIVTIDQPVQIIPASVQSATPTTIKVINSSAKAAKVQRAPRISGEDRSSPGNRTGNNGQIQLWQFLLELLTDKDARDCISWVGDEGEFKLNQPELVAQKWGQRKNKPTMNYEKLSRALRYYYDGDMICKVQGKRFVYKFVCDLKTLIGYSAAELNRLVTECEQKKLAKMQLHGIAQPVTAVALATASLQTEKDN
# Procedure, shortened: as §1
# ELF3 = molecular target: T3, ELF3 (Homo sapiens, UniProt P78545 1-371)
# T3 sequence: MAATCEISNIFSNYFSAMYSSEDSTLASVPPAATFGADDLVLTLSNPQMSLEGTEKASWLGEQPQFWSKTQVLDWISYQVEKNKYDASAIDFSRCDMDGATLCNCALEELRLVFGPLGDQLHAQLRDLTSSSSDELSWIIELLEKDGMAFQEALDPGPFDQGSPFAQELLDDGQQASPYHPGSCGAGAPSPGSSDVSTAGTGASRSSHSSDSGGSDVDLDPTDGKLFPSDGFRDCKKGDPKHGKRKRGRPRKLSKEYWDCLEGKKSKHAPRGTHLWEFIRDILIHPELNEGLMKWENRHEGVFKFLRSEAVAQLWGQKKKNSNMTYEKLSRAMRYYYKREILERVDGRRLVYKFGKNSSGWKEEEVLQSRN
# Procedure, shortened: as §1
# CRX = CRX (Homo sapiens, UniProt O43186 1-299)
# Procedure, shortened: as §1
# ETV1 = ETV1 (Homo sapiens, UniProt P50549 1-477)
# Procedure, shortened: as §1
# ERF = molecular target: T4, ERF (Homo sapiens, UniProt P50548 1-548)
# T4 sequence: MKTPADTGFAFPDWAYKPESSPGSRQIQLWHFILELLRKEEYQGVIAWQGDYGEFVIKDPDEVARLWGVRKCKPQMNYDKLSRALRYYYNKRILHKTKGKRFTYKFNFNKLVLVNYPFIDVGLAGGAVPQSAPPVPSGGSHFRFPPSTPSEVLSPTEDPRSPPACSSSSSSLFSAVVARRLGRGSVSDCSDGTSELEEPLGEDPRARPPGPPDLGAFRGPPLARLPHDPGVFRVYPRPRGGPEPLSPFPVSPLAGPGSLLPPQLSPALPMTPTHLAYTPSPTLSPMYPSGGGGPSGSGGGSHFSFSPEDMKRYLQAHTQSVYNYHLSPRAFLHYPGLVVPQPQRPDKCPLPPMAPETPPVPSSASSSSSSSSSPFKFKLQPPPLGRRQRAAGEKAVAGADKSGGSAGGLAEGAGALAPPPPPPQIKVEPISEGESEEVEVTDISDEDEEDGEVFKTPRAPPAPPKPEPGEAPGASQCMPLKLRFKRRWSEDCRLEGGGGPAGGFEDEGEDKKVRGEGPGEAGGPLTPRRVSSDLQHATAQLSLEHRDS
# Procedure, shortened: as §1
# SPDEF = molecular target: T5, SPDEF (Homo sapiens, UniProt O95238 1-335)
# T5 sequence: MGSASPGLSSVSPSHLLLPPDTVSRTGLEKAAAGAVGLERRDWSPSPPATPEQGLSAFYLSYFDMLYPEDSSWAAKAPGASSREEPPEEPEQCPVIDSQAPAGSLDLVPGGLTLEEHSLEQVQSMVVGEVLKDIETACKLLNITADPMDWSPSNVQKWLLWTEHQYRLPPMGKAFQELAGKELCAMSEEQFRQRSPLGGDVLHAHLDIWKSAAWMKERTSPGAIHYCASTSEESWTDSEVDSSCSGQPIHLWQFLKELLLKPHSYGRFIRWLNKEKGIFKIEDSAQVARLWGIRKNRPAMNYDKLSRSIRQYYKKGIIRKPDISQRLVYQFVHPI
# Procedure, shortened: as §1
# ELF5 = molecular target: T6, ELF5 (Homo sapiens, UniProt Q9UKW6-2 1-255)
# T6 sequence: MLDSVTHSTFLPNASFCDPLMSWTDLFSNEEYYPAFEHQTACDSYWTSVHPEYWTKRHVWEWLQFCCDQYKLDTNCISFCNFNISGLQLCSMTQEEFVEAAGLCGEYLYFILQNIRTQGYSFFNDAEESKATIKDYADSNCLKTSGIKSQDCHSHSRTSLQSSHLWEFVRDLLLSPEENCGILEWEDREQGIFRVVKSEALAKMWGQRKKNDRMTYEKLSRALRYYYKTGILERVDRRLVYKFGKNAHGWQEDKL
# Procedure, shortened: as §1
# ETV6 = ETV6 (Homo sapiens, UniProt P41212 1-452)
# Procedure, shortened: as §1
# ELF1 = ELF1 (Homo sapiens, UniProt P32519 1-619)
# Procedure, shortened: as §1
# EHF = molecular target: T7, EHF (Homo sapiens, UniProt Q9NZC4 1-300)
# T7 sequence: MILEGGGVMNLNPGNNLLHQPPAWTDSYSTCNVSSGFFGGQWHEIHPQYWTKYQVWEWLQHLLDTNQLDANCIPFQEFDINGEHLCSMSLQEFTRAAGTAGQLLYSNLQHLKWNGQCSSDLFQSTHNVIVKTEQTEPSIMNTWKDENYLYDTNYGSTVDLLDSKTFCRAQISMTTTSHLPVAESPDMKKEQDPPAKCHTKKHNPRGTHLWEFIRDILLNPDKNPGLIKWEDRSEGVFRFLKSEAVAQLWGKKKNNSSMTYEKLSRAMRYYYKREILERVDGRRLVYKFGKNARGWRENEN
# Procedure, shortened: as §1
# ELK4 = molecular target: T8, ELK4 (Homo sapiens, UniProt P28324-2 1-405)
# T8 sequence: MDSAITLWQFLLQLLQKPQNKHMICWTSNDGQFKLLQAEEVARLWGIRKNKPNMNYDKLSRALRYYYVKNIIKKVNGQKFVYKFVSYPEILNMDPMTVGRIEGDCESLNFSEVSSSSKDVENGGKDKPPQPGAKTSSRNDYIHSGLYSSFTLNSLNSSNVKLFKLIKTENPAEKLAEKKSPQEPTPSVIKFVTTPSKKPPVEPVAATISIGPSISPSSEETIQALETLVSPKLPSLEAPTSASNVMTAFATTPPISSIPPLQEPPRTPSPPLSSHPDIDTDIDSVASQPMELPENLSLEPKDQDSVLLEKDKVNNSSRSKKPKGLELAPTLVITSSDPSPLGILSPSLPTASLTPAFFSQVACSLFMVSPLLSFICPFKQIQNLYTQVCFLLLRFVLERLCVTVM
# Procedure, shortened: as §1
# ETV2 = molecular target: T9, ETV2 (Homo sapiens, UniProt O00321 1-342)
# T9 sequence: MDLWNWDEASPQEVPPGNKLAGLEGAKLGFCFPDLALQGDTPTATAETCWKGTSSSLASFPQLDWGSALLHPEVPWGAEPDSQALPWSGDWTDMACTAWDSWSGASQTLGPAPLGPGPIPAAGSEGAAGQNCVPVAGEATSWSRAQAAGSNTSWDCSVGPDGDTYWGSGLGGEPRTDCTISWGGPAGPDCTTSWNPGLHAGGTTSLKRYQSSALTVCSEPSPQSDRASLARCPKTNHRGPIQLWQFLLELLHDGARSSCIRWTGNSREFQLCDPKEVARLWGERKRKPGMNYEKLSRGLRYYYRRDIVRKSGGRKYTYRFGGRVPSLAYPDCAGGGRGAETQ
# Procedure, shortened: as §1
# ELK3 = molecular target: T10, ELK3 (Homo sapiens, UniProt P41970 1-407)
# T10 sequence: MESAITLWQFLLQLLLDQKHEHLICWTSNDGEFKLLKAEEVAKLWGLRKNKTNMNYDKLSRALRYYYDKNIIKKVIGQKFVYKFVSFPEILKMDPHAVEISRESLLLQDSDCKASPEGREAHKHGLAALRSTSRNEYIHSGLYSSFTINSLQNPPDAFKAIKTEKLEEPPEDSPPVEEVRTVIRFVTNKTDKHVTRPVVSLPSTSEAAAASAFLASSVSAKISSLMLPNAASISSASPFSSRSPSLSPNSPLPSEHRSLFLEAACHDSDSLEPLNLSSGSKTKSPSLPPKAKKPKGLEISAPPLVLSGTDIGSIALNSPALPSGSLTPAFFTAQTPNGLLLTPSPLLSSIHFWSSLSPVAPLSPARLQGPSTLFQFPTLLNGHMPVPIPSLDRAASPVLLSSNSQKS
# Procedure, shortened: as §1
# ETV7 = molecular target: T11, ETV7 (Homo sapiens, UniProt Q9Y603 1-341)
# T11 sequence: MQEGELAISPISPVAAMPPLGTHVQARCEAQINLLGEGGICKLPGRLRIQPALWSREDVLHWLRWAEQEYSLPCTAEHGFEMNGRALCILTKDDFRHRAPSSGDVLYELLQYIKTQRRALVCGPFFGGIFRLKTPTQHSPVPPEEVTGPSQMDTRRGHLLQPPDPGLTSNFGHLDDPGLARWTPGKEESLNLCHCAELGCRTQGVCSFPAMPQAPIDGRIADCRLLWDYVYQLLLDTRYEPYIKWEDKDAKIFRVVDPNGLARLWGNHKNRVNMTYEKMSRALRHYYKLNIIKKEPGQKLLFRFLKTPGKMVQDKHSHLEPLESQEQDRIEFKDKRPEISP
# Procedure, shortened: as §1
# ETV1, sequence (P50549 whole entry): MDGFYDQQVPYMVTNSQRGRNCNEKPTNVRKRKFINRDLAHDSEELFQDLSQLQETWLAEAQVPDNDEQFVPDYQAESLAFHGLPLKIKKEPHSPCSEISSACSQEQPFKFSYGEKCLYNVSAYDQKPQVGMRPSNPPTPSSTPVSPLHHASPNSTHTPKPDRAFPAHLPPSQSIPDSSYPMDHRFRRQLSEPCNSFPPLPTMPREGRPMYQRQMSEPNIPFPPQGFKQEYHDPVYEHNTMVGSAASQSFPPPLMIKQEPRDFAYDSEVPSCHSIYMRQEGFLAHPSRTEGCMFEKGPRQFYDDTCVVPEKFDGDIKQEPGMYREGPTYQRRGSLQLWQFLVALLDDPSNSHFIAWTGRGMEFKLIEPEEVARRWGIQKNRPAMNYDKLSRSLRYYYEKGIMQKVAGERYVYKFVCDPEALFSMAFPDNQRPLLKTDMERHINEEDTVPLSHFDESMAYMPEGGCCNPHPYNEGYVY
# ETV6, sequence (P41212 whole entry): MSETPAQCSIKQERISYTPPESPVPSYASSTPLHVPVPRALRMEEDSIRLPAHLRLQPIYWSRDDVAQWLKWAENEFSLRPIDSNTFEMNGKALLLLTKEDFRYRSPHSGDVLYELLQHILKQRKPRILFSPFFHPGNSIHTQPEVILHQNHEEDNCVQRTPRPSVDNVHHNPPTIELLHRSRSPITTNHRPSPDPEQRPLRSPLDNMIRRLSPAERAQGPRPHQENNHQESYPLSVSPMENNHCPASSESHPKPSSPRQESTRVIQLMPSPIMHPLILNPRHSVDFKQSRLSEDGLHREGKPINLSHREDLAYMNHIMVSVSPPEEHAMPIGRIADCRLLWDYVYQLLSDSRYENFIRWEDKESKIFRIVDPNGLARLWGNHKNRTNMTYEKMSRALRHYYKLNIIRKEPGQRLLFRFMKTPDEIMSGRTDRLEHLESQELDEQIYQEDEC
# CRX, sequence (O43186 whole entry): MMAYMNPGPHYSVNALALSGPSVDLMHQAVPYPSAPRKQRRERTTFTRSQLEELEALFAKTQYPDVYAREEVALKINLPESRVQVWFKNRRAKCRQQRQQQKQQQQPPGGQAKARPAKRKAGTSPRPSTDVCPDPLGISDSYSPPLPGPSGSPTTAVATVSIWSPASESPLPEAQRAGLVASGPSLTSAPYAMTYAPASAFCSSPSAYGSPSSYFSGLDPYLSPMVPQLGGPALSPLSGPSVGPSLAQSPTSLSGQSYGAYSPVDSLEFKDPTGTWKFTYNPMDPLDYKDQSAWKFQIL
# ELF1, sequence (P32519 whole entry): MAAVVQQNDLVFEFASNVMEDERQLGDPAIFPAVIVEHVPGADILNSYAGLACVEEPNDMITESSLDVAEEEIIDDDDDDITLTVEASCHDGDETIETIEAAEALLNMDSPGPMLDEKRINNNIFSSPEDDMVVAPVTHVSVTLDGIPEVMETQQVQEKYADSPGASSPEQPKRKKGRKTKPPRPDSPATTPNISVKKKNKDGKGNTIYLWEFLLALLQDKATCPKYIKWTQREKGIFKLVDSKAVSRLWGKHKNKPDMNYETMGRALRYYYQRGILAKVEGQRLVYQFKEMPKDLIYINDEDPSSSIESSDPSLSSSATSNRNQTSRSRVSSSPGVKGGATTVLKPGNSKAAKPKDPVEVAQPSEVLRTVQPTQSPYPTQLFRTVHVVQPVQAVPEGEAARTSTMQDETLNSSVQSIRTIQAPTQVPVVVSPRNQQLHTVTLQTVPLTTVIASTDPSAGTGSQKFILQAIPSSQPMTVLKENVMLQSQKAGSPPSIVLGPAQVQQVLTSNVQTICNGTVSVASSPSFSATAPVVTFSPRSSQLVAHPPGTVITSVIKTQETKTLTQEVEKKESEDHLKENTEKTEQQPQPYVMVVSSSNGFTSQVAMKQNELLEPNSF
sequence,measurement,setting,value
AGGTAA,binding signal,ELK1,"1.03 fold enrichment (6-mer frequency, TF over GST control)"
same,binding signal,GABPA,"1.02 fold enrichment (6-mer frequency, TF over GST control)"
same,binding signal,ELF3,"1.11 fold enrichment (6-mer frequency, TF over GST control)"
same,binding signal,CRX,"1.14 fold enrichment (6-mer frequency, TF over GST control)"
same,binding signal,ETV1,"1.02 fold enrichment (6-mer frequency, TF over GST control)"
same,binding signal,ERF,"1.06 fold enrichment (6-mer frequency, TF over GST control)"
same,binding signal,SPDEF,"1 fold enrichment (6-mer frequency, TF over GST control)"
same,binding signal,ELF5,"1.01 fold enrichment (6-mer frequency, TF over GST control)"
same,binding signal,ETV6,"1.02 fold enrichment (6-mer frequency, TF over GST control)"
GATACC,binding signal,ELF1,"1.04 fold enrichment (6-mer frequency, TF over GST control)"
same,binding signal,EHF,"1 fold enrichment (6-mer frequency, TF over GST control)"
same,binding signal,ELK4,"1.01 fold enrichment (6-mer frequency, TF over GST control)"
same,binding signal,ETV2,"1 fold enrichment (6-mer frequency, TF over GST control)"
same,binding signal,ELF3,"1 fold enrichment (6-mer frequency, TF over GST control)"
same,binding signal,ETV1,"1 fold enrichment (6-mer frequency, TF over GST control)"
same,binding signal,SPDEF,"1.04 fold enrichment (6-mer frequency, TF over GST control)"
GCATAT,binding signal,ELK3,"1.04 fold enrichment (6-mer frequency, TF over GST control)"
same,binding signal,ELK4,"1.07 fold enrichment (6-mer frequency, TF over GST control)"
same,binding signal,ETV2,"1.02 fold enrichment (6-mer frequency, TF over GST control)"
same,binding signal,SPDEF,"1.01 fold enrichment (6-mer frequency, TF over GST control)"
same,binding signal,ETV7,"1.08 fold enrichment (6-mer frequency, TF over GST control)"
